14-3-3g Raf = modulators of human 14-3-3 gamma - Raf peptide interaction; P61981; FP, 14-3-3gamma / TMR-pS259-Raf peptide binding; inhibition, % at 40 µM; 160,000 compounds, 0.19% hits; AID 422; in the data active = inhibition above about 30%
Each line names hits and unclear results; the compound was inactive in the other large screens. Shown is part of a subset that was picked to be rich in hits.

O=[N+]([O-])c1ccc(N2CCCC2)c2ccccc12	none
O=[N+]([O-])c1ccc(Cl)c2nonc12	none
CCOC(=O)C1C2NC(=S)N(c3ccc(Cl)cc3)C1(C)Oc1ccc(OC)cc12 (centres undefined)	none
O=[N+]([O-])c1ccc(N2CCCC2)c2nonc12	14-3-3g Raf 200
Cn1nc([N+](=O)[O-])c(Cl)c1[N+](=O)[O-]	none

Screening results as filed in PubChem.
